Screening results as filed in PubChem.
LAP4 TOR yeast = modulators of LAP4-GFP expression in yeast, primary screen, S. cerevisiae, multiplex flow cytometry, MLPCN library; GFP response vs DMSO, % at 10 µM; AID 2023, 2009; hit rate 0.34% among 320,000; 3 h; median GFP as percent of DMSO wells;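 active = GFP response vs DMSO above a set limit, about the screen mean plus 3 SD, cut at about 150% in these data; inconclusive = under 70 cell events counted for the yeast strain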
MEP2 TOR yeast = modulators of MEP2-GFP levels in yeast, primary screen, S. cerevisiae, multiplex flow cytometry, MLPCN library; S. cerevisiae MEP2-GFP strain, 3 h; 100% = DMSO control level; AID 2016, 2009; GFP response vs DMSO, % at 10 µM; hit rate 0.51% among 330,000;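 active = GFP response versus DMSO above a set limit, roughly screen mean plus 3 SD, cut at about 180% in these data; inconclusive = fewer than 70 cells counted for a yeast strain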;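 note: median GFP fluorescence of the barcode-gated MEP2-GFP cells per well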
CIT2 TOR yeast = modulators of CIT2-GFP expression in yeast, primary screen, S. cerevisiae, GFP fusion, multiplex flow cytometry, MLPCN library; S. cerevisiae CIT2-GFP strain, 3 h; 100 means same as DMSO wells; GFP response vs DMSO, % at 10 µM; hit rate 0.065% among 320,000; AID 2029, 2009;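 active = GFP response relative to DMSO above a set limit, near the screen mean plus 3 SD, cut at about 150% in these data; inconclusive = Fewer than 70 cells measured for a yeast strain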;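 note: ratio of well median GFP fluorescence to mean of DMSO wells on the plate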
RPL19A TOR yeast = RPL19A-GFP expression modulators in yeast, primary screen, cell-based, S. cerevisiae, multiplex flow cytometry, MLPCN; S. cerevisiae RPL19A-GFP strain, 3 h; stronger effect = lower value; percent response vs DMSO, % at 10 µM; hit rate 0.3% among 330,000;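 active = percent response vs DMSO below 50%; inconclusive = fewer than 70 events counted for the yeast strain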;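 note: median channel GFP fluorescence of the barcoded RPL19A-GFP strain; lower means less RPL19A-GFP as with rapamycin TOR inhibition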
DSG3 Ab inh = inhibitors of pemphigus antibody binding to DSG3, primary screen, biochemical, bead-based, flow cytometry, scFv-GFP; binding (percent of control), % at 10 µM; hit rate 0.48% among 310,000; Desmoglein-3 (Homo sapiens), P32926; DSG3-coupled beads, scFv-anti-DSG3-GFP binding; stronger effect = lower value;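 active = binding more than 3 SD below its plate's average and above zero; inconclusive = below that plate limit but binding exactly zero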
AGP1-GFP MLPCN = modulators of AGP1-GFP expression in yeast TOR pathway, primary screen, cell-based, multiplex flow cytometry, S. cerevisiae, MLPCN library | 3 h; GFP as percent of DMSO wells | GFP response vs DMSO, % at 10 µM | hit rate 0.02% among 320,000;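 active = GFP response relative to DMSO above a set limit, near screen average plus 3 SD, cut at about 150% in these data; inconclusive = fewer than 70 cells counted for the yeast strain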;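 note: median GFP channel fluorescence of the gated AGP1 strain per well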
LAP4-GFP pick2 = LAP4-GFP expression modulators in yeast, confirmation, cell-based, second cherry pick, flow cytometry; shares compounds with LAP4 TOR yeast; S. cerevisiae LAP4-GFP strain, 3 h; GFP response vs DMSO, % at 10 µM; hit rate 20% among 590; AID 2621, 2010;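 active = GFP signal as percent of the solvent control above about 150%, meaning raised reporter expression, limit read from the data; inconclusive = fewer than 70 cells counted in the well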
MEP2 cherry2 = modulators of MEP2-GFP levels in yeast, confirmation, S. cerevisiae, flow cytometry GFP, second cherry picks | S. cerevisiae MEP2-GFP strain, 3 h | hit rate 10% among 590 | shares compounds with LAP4 TOR yeast | GFP response vs DMSO, % at 10 µM;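 active = GFP signal above 150% of the solvent control wells, that is a rise of more than half; inconclusive = fewer than 70 yeast cells counted in the well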;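 note: median channel GFP fluorescence of all gated yeast cells per well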
RPL19A-GFP pick2 = RPL19A-GFP modulators in TOR pathway yeast, confirmation, cell-based, S. cerevisiae, flow cytometry, second cherry pick. shares compounds with LAP4 TOR yeast. AID 2623, 2010. GFP response vs DMSO, % at 10 µM. S. cerevisiae RPL19A-GFP strain, 3 h; stronger effect = lower value; 100% means same as DMSO wells. hit rate 3% among 590;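 active = under 65% GFP response relative to DMSO; inconclusive = yeast strain with under 70 measured events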;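 note: median GFP channel fluorescence per well over the all cells gate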
CIT2-GFP pick2 = modulators of CIT2-GFP expression in yeast, confirmation, flow cytometry, second cherry pick, single plex | shares compounds with LAP4 TOR yeast | S. cerevisiae CIT2-GFP strain, 3 h; DMSO control wells read 100% | GFP response vs DMSO, % at 10 µM | hit rate 8% among 590 | AID 2624, 2010;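 active = GFP response vs DMSO above about 150%, limit read from the data; inconclusive = fewer than 70 events counted for a yeast strain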;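 note: median green fluorescence per well over all gated yeast cells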
AGP1 GFP CP2 = AGP1-GFP expression modulators, hit retest, confirmation, cell-based, flow cytometry, S. cerevisiae, cherry pick set 2; shares compounds with LAP4 TOR yeast; percent response vs DMSO, % at 10 µM; 590 tested, under 10 active; S. cerevisiae AGP1-GFP strain, 3 h;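 active = over 150 percent of DMSO response; inconclusive = yeast strain measured with under 70 events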;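 note: median GFP channel fluorescence over all cells without mother daughter split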
Yeast autofluor = compound autofluorescence in yeast s288c, dose response, artefact control for yeast TOR pathway GFP screen, s288c strain. shares compounds with LAP4 TOR yeast. S. cerevisiae s288c, 520 nm autofluorescence, flow cytometry, 3 h; stronger effect = higher value; zero means same as solvent-only cells. fluorescence change (kMESF span) at 33 µM. 610 tested, under 10 active. AID 2757, 2010;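 active = fluorescence span over the dose series, or activity score, above about 33, limit read from the data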
s288c autofl DR = autofluorescence of compounds in yeast s288c, dose response, artefact control for yeast TOR pathway GFP screen, primary hits, KU SAR, s288c parental. shares compounds with LAP4 TOR yeast. S. cerevisiae s288c parental, compound autofluorescence, flow cytometry, 3 h. fluorescence change (span) at 33 µM. 110 tested, under 10 active. AID 488829, 2010;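 active = fluorescence change span, or the activity score built from it, above 25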
TORC1 bypass = wild-type yeast growth inhibition sparing TORC1 bypass cells, mechanism study for yeast TOR pathway GFP screen, BY4741 wild type, TORC1 bypass strain | shares compounds with LAP4 TOR yeast | S. cerevisiae BY4741 spot growth rating, 48-72 h; stronger effect = lower value | growth rating (0-3) at 30 µM | 120 tested, under 10 active;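 active = growth rating at most 1 for wild type yeast while the TORC1 bypass strain still grows fully, rated 3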
Hits are given with their value; - = inactive; ? = inconclusive; . = not tested or not shown; [ ] = remark or other dose. In the library only some 1.2% were active in any assay of this set; here they are far more common.

SMILES	LAP4 TOR yeast	MEP2 TOR yeast	CIT2 TOR yeast	RPL19A TOR yeast	DSG3 Ab inh	AGP1-GFP MLPCN	Yeast autofluor	others
CCOP(=O)(OCC)C(Nc1cccc([N+](=O)[O-])c1)c1ccc(OC)cc1 (configuration not stated)	-	-	-	-	-	-	.	LAP4-GFP pick2=-;MEP2 cherry2=-;RPL19A-GFP pick2=-;CIT2-GFP pick2=-;AGP1 GFP CP2=-
CCOc1ccc(NC2=C(Cl)C(=O)N(Cc3ccccc3)C2=O)cc1	-	-	-	-	-	-	-
COc1ccccc1-c1cc(Nc2cc(C)[nH]n2)nc(NCc2ccccc2)n1	.	.	.	.	.	.	.	TORC1 bypass=-
C[C@]12C=CC(=O)C=C1CCC1C2CC[C@@]2(C)C1CCC21OCCO1 (some centres not stated)	-	-	-	-	-	-	.
O=S(=O)(CCN(CCS(=O)(=O)C(F)(F)F)CC1CCCO1)C(F)(F)F (configuration not stated)	243	-	-	-	-	-	-	s288c autofl DR=-;TORC1 bypass=-
Nc1nc(NCC2CCCO2)nc(Nc2cccc(F)c2)c1[N+](=O)[O-] (configuration not stated)	-	-	-	-	-	-	.	s288c autofl DR=-;TORC1 bypass=-
CCCN(C)C[C@@H]1Oc2ncc(Br)cc2C(=O)N([C@@H](C)CO)C[C@H]1C	.	.	.	.	-	.	.
Cc1ccc2c(c1)N(CCCC(=O)Nc1cccc(C(F)(F)F)c1)C(=O)CO2	-	-	-	-	-	-	.	LAP4-GFP pick2=-;MEP2 cherry2=-;RPL19A-GFP pick2=-;CIT2-GFP pick2=-;AGP1 GFP CP2=-
Oc1c(CN2CCCCC2)cc(Br)c2cccnc12	227	-	-	-	-	-	-
COc1cccc(-c2cc(Nc3cc(C)[nH]n3)nc(NCc3ccccc3)n2)c1	.	.	.	.	.	.	.	TORC1 bypass=-
N#Cc1ccc(OCC(=O)N2CCN(S(=O)(=O)c3cccc(Cl)c3)CC2)cc1	-	-	-	-	-	-	.
CC(C)Cc1ccc(CN2CCCC(NC(=O)CSc3nncn3C)C2)cc1 (configuration not stated)	-	-	-	-	.	-	.
COc1cccc(N=Nc2ccc(O)c3ncccc23)c1	180	-	-	-	-	-	-
CCCCOC(=O)c1ccc(N)cc1	-	-	-	-	-	-	.
Cc1nn2c(NCc3ccccn3)cc(C(C)C)nc2c1-c1ccccc1	-	-	-	-	-	-	.
O=C(NCC1CCCO1)C1CCN(S(=O)(=O)N2CCCC2)CC1 (configuration not stated)	-	-	-	-	-	-	.
COc1ccc(N(CC(=O)N2CCCCCC2)S(=O)(=O)c2ccc(OC)c(OC)c2)cc1	-	-	-	-	-	-	.
CCCCNc1c2c3c(cccc3n(C)c1=O)C(=O)c1ccccc1-2	171	-	-	-	-	-	-	LAP4-GFP pick2=322;MEP2 cherry2=-;RPL19A-GFP pick2=-;CIT2-GFP pick2=-;AGP1 GFP CP2=-
COCCn1c(SCc2ccc(C(=O)OC)o2)nnc1-c1c[nH]c2ccccc12	-	-	-	-	-	-	.
O=C(Cc1ccc(Cl)cc1)N1CCC2(CC1)NCCc1[nH]cnc12	-	-	-	-	-	-	.
COc1ccc(N=Nc2ccc(O)c3ncccc23)cc1	215	-	-	-	-	-	-
COc1ccccc1C(=O)Nc1ccc(Br)c2cccnc12	-	-	-	-	-	-	.
COc1ccc(NC(=O)/C(C#N)=C/c2ncc([N+](=O)[O-])n2C)c(OC)c1	182	-	-	-	-	-	-
Cc1cc(C)c(C(=O)N2CCCC(Nc3ccc(F)cc3)C2)o1 (configuration not stated)	200.9	-	-	-	-	-	.	LAP4-GFP pick2=-;MEP2 cherry2=-;RPL19A-GFP pick2=-;CIT2-GFP pick2=-;AGP1 GFP CP2=-
CCCCOc1ccc(C(=O)NCC(=O)NCCCn2nc(C)cc2C)cc1	-	-	-	-	.	-	.
CC1CCN(S(=O)(=O)N2CCCC(C(=O)NCc3ccc(F)cc3)C2)CC1 (configuration not stated)	-	-	-	-	-	-	.	LAP4-GFP pick2=-;MEP2 cherry2=-;RPL19A-GFP pick2=-;CIT2-GFP pick2=-;AGP1 GFP CP2=-
CC(=O)Oc1ccc(N2C(=O)C3C4C=CC(O4)C3C2=O)cc1 (configuration not stated)	-	-	-	-	-	-	-
CCC(C)[C@H](NC(=O)N1CCCCCC1)C(=O)OC (some centres not stated)	-	-	-	-	-	-	.
CCCCn1c(N)c(N(CC)C(=O)C2CCC2)c(=O)[nH]c1=O	-	-	-	-	-	-	.
CC1CC(C)CN(C(=O)COC(=O)CCC(=O)c2cccs2)C1 (configuration not stated)	165	-	-	-	-	-	.	LAP4-GFP pick2=-;MEP2 cherry2=-;RPL19A-GFP pick2=-;CIT2-GFP pick2=-;AGP1 GFP CP2=-
